Records with an inconclusive call do not appear. Activity calls are given as the source filed them. How the source made its calls, unless noted: active means hit-call score of the fitted dose curve at least 0.9, where 1 is the maximum; inconclusive means response in the unintended direction; inactive means score below 0.9.
Columns and labels:
[1] = test system: Thyroperoxidase (TPO), gene 54314; assay: CCTE_Simmons_AUR_rTPO: CCTE's Amplex UltraRed Assay for Thyroperoxidase (TPO) Inhibition, Simmons Lab (AID 2283662);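 further: potency for loss of signal meaning inhibition of peroxidase activity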
Outline: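 Endpoint is decreased Amplex UltraRed fluorescence after a 30-min, 37C reaction of rat thyroid microsomes with 300 uM H2O2. Eight test concentrations (5 nM–87.5 uM final) in 0.5% DMSO, three biological replicates each.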

[2] = CCTE_Simmons_CellTiterGLO_HEK293T: Viability Assessment in CCTE's Assays for Thyroperoxidase (TPO) Inhibition, Simmons Lab (AID 2283665);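 further: cells exposed to compound for 24 h before readout; actives reduce ATP signal below DMSO vehicle meaning cytotoxicity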
Outline: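 HEK293T cells in DMEM with 1% FBS were dosed with 8 concentrations (5 nM–87.5 uM final, 0.5% DMSO) for 24 hr at 37C; ATP content was read by CellTiter-Glo luminescence, loss-of-signal versus DMSO, three biological replicates.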

[3] = target: Luciferin 4-monooxygenase (Photinus pyralis) (UniProt P08659); assay: CCTE_Simmons_QuantiLum_inhib_2: CCTE's Firefly Luciferase Inhibition Assay, Simmons Lab (AID 2283767)
Chain of Luciferin 4-monooxygenase (Photinus pyralis) (P08659 whole entry, looked up): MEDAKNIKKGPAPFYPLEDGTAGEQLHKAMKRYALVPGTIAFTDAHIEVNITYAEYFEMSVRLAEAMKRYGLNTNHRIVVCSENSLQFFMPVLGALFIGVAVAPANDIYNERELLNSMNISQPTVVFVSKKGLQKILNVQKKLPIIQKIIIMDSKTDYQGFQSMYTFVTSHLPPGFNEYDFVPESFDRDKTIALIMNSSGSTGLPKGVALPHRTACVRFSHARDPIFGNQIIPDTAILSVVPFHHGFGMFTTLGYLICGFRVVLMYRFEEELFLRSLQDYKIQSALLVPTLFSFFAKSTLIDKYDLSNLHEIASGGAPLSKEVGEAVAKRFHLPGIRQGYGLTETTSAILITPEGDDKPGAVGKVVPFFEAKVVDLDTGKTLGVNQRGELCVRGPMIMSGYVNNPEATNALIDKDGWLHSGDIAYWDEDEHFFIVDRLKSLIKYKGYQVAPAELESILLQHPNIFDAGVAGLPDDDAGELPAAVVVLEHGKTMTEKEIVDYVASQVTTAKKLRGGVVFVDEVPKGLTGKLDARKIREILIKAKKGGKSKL
Outline: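 Recombinant firefly luciferase (5 ng/well, 200 mM potassium phosphate with 1 mg/ml BSA) was exposed to 8 concentrations from 5 nM to 87.5 uM (final, 0.5% DMSO) for 30 min at 37C in the dark. Loss of luminescence versus DMSO was read after injecting D-luciferin/ATP-analogue reagent.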

[4] = ACEA_AR_agonist_AUC_viability: ACEA Biosciences xCELLigence Real-Time Cell Analysis on Androgen Receptor Agonism for Viability (AID 2283775);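 on AC50: viability read 80 hours after compound addition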
Outline: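 Read-out is area under the impedance curve at 80 h post-dose in 22Rv1 cells, with DMSO as baseline and signal loss taken as reduced viability. Compounds ran in duplicate from 100 uM final.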

[5] = ACEA_AR_antagonist_AUC_viability: ACEA Biosciences xCELLigence Real-Time Cell Analysis on Androgen Receptor Antagonism for Viability (AID 2283776);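 further: 22Rv1 human prostate cancer cells growing on impedance electrode plates; area under impedance growth curve at 80 h after dosing as viability; hits lower the growth signal relative to DMSO meaning cytotoxicity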
Outline: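 Viability endpoint from label-free cell-index monitoring: 22Rv1 cultures treated with an eight-point 1:4 dilution series starting at 100 uM final, AUC at 80 h fitted against DMSO.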

[6] = CEETOX_H295R_MTT_cell_viability: Viability Assessment in the CeeTox HT-H295R MTT Assay (AID 2283718; active means hit-call score of the fitted dose curve at least 0.9, where 1 is the maximum; inactive means score below 0.9;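 on AC50: curve fitted both ways so AC50 may mark viability loss or gain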)
Outline: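 H295R cells prestimulated 48 h with 10 uM forskolin, then exposed 48 h to test chemical (0.1% DMSO final). Viability by MTT (0.5 mg/ml, 4 h, 37 C), absorbance 570/650 nm; percent change versus DMSO, bidirectional fit.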

[7] = target: zebrafish Estrogen Receptor (ESR1), esr1 (gene 259252) (UniProt P57717); assay: ATG_zfER1_XSP1: Attagene TRANS-FACTORIAL Multi-Species (XSP1) HepG2 Assay for zebrafish Estrogen Receptor (ESR1) (AID 2283772)
Chain of zebrafish Estrogen Receptor (ESR1), esr1 (gene 259252) (P57717 whole entry, looked up, the tested form may be a part): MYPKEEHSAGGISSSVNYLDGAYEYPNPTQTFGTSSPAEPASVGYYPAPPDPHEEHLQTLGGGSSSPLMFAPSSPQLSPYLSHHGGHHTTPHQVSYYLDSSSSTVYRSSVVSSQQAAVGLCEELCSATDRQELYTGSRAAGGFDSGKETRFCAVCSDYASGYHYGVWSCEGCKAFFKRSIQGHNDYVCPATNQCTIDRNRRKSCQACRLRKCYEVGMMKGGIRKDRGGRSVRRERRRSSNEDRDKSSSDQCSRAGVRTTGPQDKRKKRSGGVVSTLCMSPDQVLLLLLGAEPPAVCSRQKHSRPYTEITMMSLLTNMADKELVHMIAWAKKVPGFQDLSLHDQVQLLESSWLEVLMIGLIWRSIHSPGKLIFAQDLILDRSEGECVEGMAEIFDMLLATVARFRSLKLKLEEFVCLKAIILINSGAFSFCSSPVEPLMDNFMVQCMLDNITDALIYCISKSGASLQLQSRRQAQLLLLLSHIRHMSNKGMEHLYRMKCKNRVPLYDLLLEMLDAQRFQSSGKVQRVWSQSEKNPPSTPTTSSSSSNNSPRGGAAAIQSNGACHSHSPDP
Outline: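 Readout: fluorescent reporter mRNA, RT-PCR plus FAM labelling, HpaI digest, capillary electrophoresis; gain-of-signal fit vs DMSO. HepG2, transient multi-reporter TRANS (NR-GAL4 chimera), 24 h chemical exposure, 3 nM 6-alpha-fluorotestosterone co-added.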

[8] = test system: zebrafish Estrogen Receptor (ESR2B), gene 317733; assay: ATG_zfER2b_XSP1: Attagene TRANS-FACTORIAL Multi-Species (XSP1) HepG2 Assay for zebrafish Estrogen Receptor (ESR2B) (AID 2283773)
Outline: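 HepG2 cells transiently transfected with multiple GAL4-UAS reporter units expressing chimeric zebrafish ER2b-Gal4; 24 h chemical exposure with 3 nM 6-alpha-fluorotestosterone present. Reporter mRNA measured by RT-PCR and capillary electrophoresis; gain of signal fitted versus DMSO.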

[9] = test system: frog Estrogen Receptor (ESR2), gene 100174814; assay: ATG_frER2_XSP1: Attagene TRANS-FACTORIAL Multi-Species (XSP1) HepG2 Assay for frog Estrogen Receptor (ESR2) (AID 2283774)
Outline: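 HepG2 cells transiently transfected with GAL4-UAS multiplexed reporter units expressing chimeric NR-Gal4 proteins; reporter mRNA measured 24 h after dosing by RT-PCR, FAM labeling, HpaI digestion and capillary electrophoresis. Gain-of-signal relative to DMSO; 3 nM 6-alpha-fluorotestosterone present.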

Q: For COc1ccc(O)cc1, which AC50 [1] is on record?
A: 8.4 µM (active)

Q: And the AC50 [2]?
A: 34.2 µM (active)

Q: And the outcome [3]?
A: inactive

Q: And the outcome [4]?
A: inactive

Q: And the outcome [5]?
A: inactive

Q: For CCCCC(CC)COC(=O)/C=C\C(=O)OCC(CC)CCCC (centres undefined), which outcome [4] is on record?
A: inactive

Q: For c1ccc(CCCc2ccccn2)cc1, which outcome [6] is on record?
A: inactive

Q: What about the outcome [4] of the same compound?
A: inactive

Q: For COc1c(Cl)c(Cl)c(Cl)c(Cl)c1Cl, which outcome [4] is on record?
A: inactive

Q: What does the source list for CC1COc2ccccc2N1C(=O)C(Cl)Cl (centres undefined)?
A: AC50 [6]: 4.9 µM (active); AC50 [4]: 2.33 µM (active); AC50 [5]: 4.63 µM (active)

Q: Which outcome [4] does the source give for CCCCCCCCCCCCN here?
A: inactive

Q: For Cc1ccc(S)cc1, which outcome [4] is on record?
A: inactive

Q: Which results are given for CN(C)C(=N)N=C(N)N?
A: outcome [7]: inactive; AC50 [8]: 100 µM (active)

Q: Which outcome [6] does the source give for CC1CC(OC(=O)c2ccccc2O)CC(C)(C)C1 (centres undefined) here?
A: inactive

Q: And the outcome [5]?
A: inactive

Q: Which outcome [7] does the source give for CN(CCOc1ccc(CC2SC(=O)NC2=O)cc1)c1ccccn1 (centres undefined) here?
A: inactive

Q: What about the AC50 [8] of the same compound?
A: 0.0787 µM (active)

Q: What about the outcome [9] of the same compound?
A: inactive

Q: For CCCCCCCCC, which outcome [4] is on record?
A: inactive

Q: For C=CC(C)(O)CCC=C(C)CCC=C(C)C (centres undefined), which outcome [4] is on record?
A: inactive

Q: For CC1=CC(=O)NS(=O)(=O)O1, which outcome [4] is on record?
A: inactive

Q: And the outcome [5]?
A: inactive

Q: Which outcome [4] does the source give for CCCCCC(CO)CCC (centres undefined) here?
A: inactive

Q: Which results are given for O=C(O)CCCCCCCC(=O)O?
A: outcome [4]: inactive; outcome [5]: inactive

Q: With CCCOCC(C)O (centres undefined) as the compound, how does the outcome [4] read?
A: inactive

Q: For CCCCCCCCCCC(CO)CCCCCCCC (centres undefined), which AC50 [4] is on record?
A: 9.96 µM (active)

Q: For O=C1C(c2[nH]c3ccc(S(=O)(=O)O)cc3c2O)=Nc2ccc(S(=O)(=O)O)cc21, which outcome [4] is on record?
A: inactive

Q: For NCCCN1CCOCC1, which outcome [4] is on record?
A: inactive

Q: And the outcome [5]?
A: inactive

Q: For C=C(C)C(=O)O, which outcome [4] is on record?
A: inactive

Q: What about the outcome [5] of the same compound?
A: inactive

Q: For CC(=O)C=CC1=C(C)CCCC1(C)C, which outcome [4] is on record?
A: inactive

Q: Which outcome [4] does the source give for CCN(CC)c1ccc(C(=C2C=CC(=[N+](CC)CC)C=C2)c2ccc(S(=O)(=O)O)cc2S(=O)(=O)[O-])cc1 here?
A: inactive

Q: What does the source list for C=O?
A: outcome [4]: inactive; outcome [5]: inactive

Q: With CCCCCCCCCC=O as the compound, how does the outcome [4] read?
A: inactive

Q: For CCCCCCCCCCN, which outcome [4] is on record?
A: inactive

Q: What does the source list for NC(=O)Nc1ccc(Cl)cc1?
A: outcome [6]: inactive; outcome [4]: inactive

Q: What does the source list for CCCCCCCCC=O?
A: outcome [4]: inactive; outcome [5]: inactive

Q: For CC(C)(C)C(=O)c1ccccc1, which outcome [4] is on record?
A: inactive

Q: For BrC1CCC(Br)C(Br)CCC(Br)C(Br)CCC1Br (centres undefined), which outcome [4] is on record?
A: inactive

Q: What about the outcome [5] of the same compound?
A: inactive

Q: Which outcome [5] does the source give for O=C1NC(=O)c2ccccc21 here?
A: inactive

Q: With CC(C)C[C@H]1C(=O)N2CCC[C@H]2[C@]2(O)O[C@](NC(=O)[C@@H]3C=C4c5cccc6[nH]c(Br)c(c56)C[C@H]4N(C)C3)(C(C)C)C(=O)N12 as the compound, how does the outcome [4] read?
A: inactive

Q: What about the outcome [5] of the same compound?
A: inactive

Q: Which outcome [4] does the source give for CCCC/C=C\CCCCCCCCCC=O here?
A: inactive

Q: What about the outcome [5] of the same compound?
A: inactive

Q: Which results are given for OCCN1CCNCC1?
A: outcome [4]: inactive; outcome [5]: inactive

Q: For CC(C)=CCC[C@](C)(O)[C@@H]1CC=C(C)CC1, which outcome [4] is on record?
A: inactive

Q: And the outcome [5]?
A: inactive

Q: Which outcome [4] does the source give for O=C[C@@H](O)[C@H](O)[C@H](O)CO here?
A: inactive

Q: And the outcome [5]?
A: inactive

Q: Which outcome [4] does the source give for OCCOCCOCCOCCO here?
A: inactive

Q: And the outcome [5]?
A: inactive

Q: For CCN(CC)c1ccc2c(-c3ccccc3C(=O)O)c3ccc(=[N+](CC)CC)cc-3oc2c1, which AC50 [4] is on record?
A: 9.44 µM (active)

Q: And the outcome [5]?
A: inactive

Q: For CC1(C)[C@@H]2CC[C@@]1(C)[C@H](O)C2, which outcome [4] is on record?
A: inactive

Q: And the outcome [5]?
A: inactive

Q: Which outcome [5] does the source give for CC(=O)OCCOC(C)=O here?
A: inactive

Q: Which outcome [4] does the source give for O=C(O)Cc1cccc2ccccc12 here?
A: inactive

Q: And the outcome [5]?
A: inactive

Q: For CC(C)CCCCCCCOC(=O)c1ccc(C(=O)OCCCCCCCC(C)C)c(C(=O)OCCCCCCCC(C)C)c1, which outcome [4] is on record?
A: inactive

Q: What about the outcome [5] of the same compound?
A: inactive

Q: For CCC/C=C/C=O, which outcome [4] is on record?
A: inactive

Q: What about the outcome [5] of the same compound?
A: inactive

Q: With OC1OC[C@@H](O)[C@H](O)[C@H]1O (some centres undefined) as the compound, how does the outcome [4] read?
A: inactive

Q: What about the outcome [5] of the same compound?
A: inactive

Q: With O=C(O)c1ccc(C(=O)O)cc1 as the compound, how does the outcome [5] read?
A: inactive

Q: With O=C1c2ccccc2C(=O)N1SC1CCCCC1 as the compound, how does the outcome [5] read?
A: inactive

Q: For C=CC[N+](C)(C)CC=C, which outcome [5] is on record?
A: inactive

Q: For CCCCOCCOCCOCCOCCO, which outcome [5] is on record?
A: inactive

Q: With CC(C)(C#N)c1cc(Cn2cncn2)cc(C(C)(C)C#N)c1 as the compound, how does the AC50 [5] read?
A: 30 µM (active)

Q: What does the source list for CC(=O)OCCC(C)CC(C)(C)C (centres undefined)?
A: outcome [4]: inactive; outcome [5]: inactive

Q: What does the source list for CCCCC[Si](OCC)(OCC)OCC?
A: outcome [4]: inactive; outcome [5]: inactive

Q: For CN(C)CCCN, which outcome [4] is on record?
A: inactive

Q: And the outcome [5]?
A: inactive

Q: What does the source list for CC1(C)C(=O)N(Br)C(=O)N1Cl?
A: outcome [4]: inactive; outcome [5]: inactive

Q: For CCCCCCCCCCCCCCCCCC(=O)OCC(CC)CCCC (centres undefined), which outcome [4] is on record?
A: inactive

Q: And the outcome [5]?
A: inactive

Q: Which outcome [5] does the source give for C[Si](O[Si](C)(C)C)O[Si](C)(C)C here?
A: inactive

Q: Which outcome [5] does the source give for NCCCCCCN here?
A: inactive

Q: For NC(=O)NC1NC(=O)NC1=O (centres undefined), which outcome [4] is on record?
A: inactive

Q: What about the outcome [5] of the same compound?
A: inactive

Q: With CCCC1CCC(=O)O1 (centres undefined) as the compound, how does the outcome [5] read?
A: inactive
